Source: PubChem BioAssay (several laboratories)
Only some compounds are listed: those with a hit (about 3.4% of all), similar ones and a draw of the others.
Shn3 inh set2: Schnurri-3 reporter inhibition in Clone20 osteoblasts | Clone20 osteoblast Shn3 3'UTR firefly luciferase, 24 h | inhibition, % at 12.5 µM | hit rate 0.52% among 360,000 | AID 588674;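 active = mean inhibition of at least 75% with every replicate also reaching 75%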;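 note: 0% = median of neutral control wells and 100% = pilot-screen positive control compound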
HIF-2a block: blocks HIF-2a reporter activity | 786-0 RCC cells HIF-2a reporter, luciferase luminescence, overnight | inhibition, % at 18.8 µM | hit rate 0.72% among 360,000 | AID 624352;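 active = inhibition of the luminescence signal of 40% or more relative to plate controls, in a single-dose primary screen at 18.75 µM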
TROY NFkB inh: blocks TROY-dependent signaling in reporter cells. inhibition, % at 10 µM. hit rate 0.98% among 360,000. Q293 LMP1-TROYcd NF-kB luciferase reporter, 4 h;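 active = compounds whose plate-normalised and pattern-corrected inhibition of the luciferase reporter signal at the single screening dose is 50% or more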
MITF TRPM1 inh: MITF TRPM1 promoter inhibition in SK-MEL-5 cells. hit rate 0.83% among 330,000. inhibition, % at 12.5 µM. AID 488899. SK-MEL-5 TRPM1 promoter luciferase, 24 h;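 active = mean inhibition across replicates of 60% or more, whatever share of single replicates reaches that level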
TWEAK-Fn14 inh: inhibitors of TWEAK-Fn14 interaction signaling; hit rate 2% among 360,000; AID 1159606; TWEAK-stimulated Fn14 reporter cells, luciferase luminescence, 8 h; inhibition, % at 10 µM; in the data active = inhibition above about 50%
EBV LMP1 NFkB: Epstein-Barr LMP1 NF-kappaB reporter inhibition; AID 504558; hit rate 0.69% among 350,000; LMP1-induced NF-kappaB luciferase reporter cells, luminescence; inhibition, % at 12.5 µM; in the data active = inhibition above about 41%;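 note: 0% = neutral control wells and 100% = reference inhibitor control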
* = called active by the depositor; nt = no result given.

SMILES | Shn3 inh set2 | HIF-2a block | TROY NFkB inh | MITF TRPM1 inh | TWEAK-Fn14 inh | EBV LMP1 NFkB
O=C(N[C@@H](Cc1ccccc1)C(=O)N[C@@H](Cc1ccccc1)C(=O)O)OCc1ccccc1 | 3.1 | 6.7 | 6.5 | 9.0 | 4.6 | -0.1
C=CC[C@H](CC(=O)N(CCO)Cc1ccccc1)C(=O)N[C@@H](COC(=O)[C@H](CC=C)CC(=O)OC(C)(C)C)Cc1c[nH]c2ccccc12 | -9.0 | 7.9 | 23.7 | -0.3 | 27.3 | -2.5
COc1cc(C2c3cc4c(cc3C(OC3OC5COC(c6cccs6)OC5C(O)C3O)C3COC(=O)C23)OCO4)cc(OC)c1O (stereo not drawn) | 93.6* | 6.9 | -50.5 | 75.7* | -65.3 | 75.3*
C[C@H]1Cn2cnc(C(=O)Nc3cccc(Cl)c3)c2C(=O)N1 | 10.8 | -6.4 | 52.3* | nt | 70.8* | 34.8
CCNC(=S)Nc1sc2c(c1C#N)CCC(C)C2 (stereo not drawn) | -8.1 | -37.9 | -47.1 | -9.8 | -23.2 | 59.4*
C=CCNc1ncnc2c1[nH]c1ccccc12 | 19.9 | -37.4 | nt | 13.5 | 24.4 | 2.2
CCOC(=O)/C(=C/c1ccc(N2CCC(c3ccccc3)=N2)cc1)C(C)=O | -50.9 | -65.0 | 29.8 | -44.3 | 25.6 | 94.0*
S=C1SCN(Cc2ccccn2)CN1Cc1ccco1 | 2.4 | -21.8 | 4.6 | 15.1 | -2.9 | 25.4
O=C(OCCOc1cccc(Cl)c1)c1ccc2ncsc2c1 | -12.9 | -55.1 | 3.4 | -2.9 | 14.2 | -9.2
CC(C)(C)c1ccc(OCCOc2ccc(C(C)(C)C)cc2NC=O)c(NC=O)c1 | 63.8 | 24.4 | 51.1* | 5.7 | 26.4 | 9.3
O=C(NC(=S)Nc1cc([N+](=O)[O-])ccc1O)c1ccc2c(c1)OCO2 | -53.7 | -88.3 | 69.9* | -45.0 | 70.9* | -30.0
CCCCNC(=O)C(NC(=O)Cc1cc(C(F)(F)F)cc(C(F)(F)F)c1)C(=O)c1ccccc1 (stereo not drawn) | nt | -29.9 | nt | nt | nt | nt
O=C(NC1CCCCC1)N1CCN(Cc2ccco2)CC1 | -14.4 | -8.2 | 13.6 | -6.7 | 8.6 | -7.5
O=C(COC(=O)C1CC(=O)N(c2ccc3c(c2)OCCO3)C1)Nc1ccc2c(c1)CCC2 (stereo not drawn) | 16.2 | 8.3 | 10.3 | -7.7 | 64.9* | -2.3
FC(F)(F)c1cccc(CC2CN(Cc3ccccc3)Cc3ccccc3N2c2cc(Cl)cc(Cl)c2)c1 (stereo not drawn) | 14.0 | 8.3 | 34.5 | nt | 91.4* | -5.4
CC1CCC(C(C)C)C(OC(=O)CSc2nccc(=O)[nH]2)C1 (stereo not drawn) | -19.5 | 5.3 | 1.6 | -7.4 | 1.4 | -8.5
COC(=O)c1cc(S(=O)(=O)N2CCOCC2)c(Cl)cc1N1CCOCC1 | -10.4 | 15.2 | -1.1 | -0.4 | -6.2 | 3.2
CN(C)S(=O)(=O)N1CCC(Oc2ccc(C(=O)NC3Cc4ccccc4C3)cc2)CC1 | 21.3 | -128.6 | 26.7 | 4.4 | 52.3* | 1.0
O=C(Nc1ccccc1O)c1ccc([N+](=O)[O-])cc1 | -8.3 | -156.8 | -27.7 | -16.0 | 110.1* | 25.6
COc1ccc(-c2cc(=O)oc3cc(OC(=O)C4CCCCC4)ccc23)cc1 | 7.6 | -6.8 | 21.7 | -0.1 | 53.9* | 11.2
O=c1[nH]c(-c2ccccn2)nc2sc(-c3ccccc3)cc12 | 79.7 | -160.9 | 26.5 | 35.8 | 100.2* | 18.0
CCc1ccc(NC(=O)[C@H](Cc2ccccc2)NC(=O)C2CCN(C(=O)[C@@H](N)CC(C)C)CC2)cc1 | 11.2 | -5.0 | -13.2 | -6.7 | -13.3 | 3.1
CCOc1ccc(-n2c(C)cc(C(=O)CCl)c2C)cc1 | 77.4 | 19.6 | 3.0 | 69.4* | 4.4 | 5.1
CCNC(=S)N1CCN(CCNC2=CC(=O)CC(C)(C)C2)CC1 | -8.9 | 8.4 | -5.8 | -3.7 | -16.6 | -25.4
Cc1ccc(CONC(=O)c2ccccc2)cc1 | -56.0 | -251.3 | -48.4 | -70.1 | 10.4 | -11.7
SMILES | Shn3 inh set2 | HIF-2a block | TROY NFkB inh | MITF TRPM1 inh | TWEAK-Fn14 inh | EBV LMP1 NFkB
CC(=O)N1CCc2c(sc(NC(=O)c3ccc([N+](=O)[O-])o3)c2C(N)=O)C1 | 99.5* | -64.7 | -2.3 | nt | 11.3 | -25.5
COc1ccc(C(=O)NCCCNC(=O)c2cccnc2)cc1Br | 22.2 | 21.7 | 5.7 | -3.3 | -3.3 | 1.9
N#C/C(=C(\O)Cc1ccccc1)c1nc2ccccc2[nH]1 | 89.6* | -2.3 | -8.2 | 4.0 | 14.3 | 6.0
Cc1ccc(C(CNS(=O)(=O)c2ccc(Br)cc2)N2CCN(C)CC2)cc1 (stereo not drawn) | 5.2 | 18.7 | -20.7 | 79.5* | 11.4 | -4.2
Clc1ccc(Cn2ncc3c(N4CCCCC4)ncnc32)cc1 | nt | -37.3 | 12.2 | -4.2 | 22.4 | -5.5
C[C@]12c3[nH]c4ccc(Cl)cc4c3CCN1C(=O)[C@@H](CC(=O)NCC13CC4CC(CC(C4)C1)C3)C[C@@H]2C(=O)N1CCCCC1 | 34.0 | -16.0 | 35.4 | 2.7 | 60.8* | 3.0
CCCc1c(O)c2ccccc2[nH]c1=O | 2.2 | 5.9 | nt | -4.7 | 79.8* | -3.8
O=C(NC1CCCCC1)C1CCCN1S(=O)(=O)c1ccc(F)cc1 (stereo not drawn) | 5.3 | 7.8 | 78.0* | 11.9 | 15.9 | 8.0
CCOc1ccccc1CNC(=O)C1CCN(C(=O)c2sccc2-n2cccc2)CC1 | 9.6 | -20.7 | 25.7 | 10.9 | 64.0* | -4.8
COc1ccc(/C=C/C(=O)Nc2sc3c(c2C(=O)NCc2cccnc2)CCCC3)cc1 | 14.6 | -26.6 | 5.6 | -1.5 | 52.6* | 10.5
CC1CCN(CCCNS(=O)(=O)c2cc(Br)cc3c2N(C(=O)C2CC2)CC3)CC1 | -13.4 | 14.8 | -1.8 | -5.0 | 72.6* | -8.0
COc1cccc(/C=N/NC(=O)c2c(C)nc3ccc(Cl)cn23)c1O | 89.7* | 2.1 | -3.1 | 70.5* | -32.2 | 61.1*
CC1CCN(C(=O)c2cc(-c3ccc4c(c3)OCO4)on2)CC1 | -60.5 | -145.0 | -24.3 | -87.0 | 53.5* | -12.6
COc1ccc(S(=O)(=O)Nc2cccc3c2O[C@H](CN(C)C(=O)Nc2c(C)noc2C)[C@@H](C)CN([C@H](C)CO)C3=O)cc1 | 4.2 | 13.8 | -3.1 | -1.0 | -3.3 | 13.4
CCN(C(=O)COC(=O)Cn1c(=O)oc2ccccc21)c1c(N)n(Cc2ccccc2)c(=O)[nH]c1=O | -7.7 | -3.6 | -2.3 | 3.6 | 3.2 | -2.7
COc1ccc(CNCCC(c2ccccc2)c2ccc(OC(C)C)cc2)cc1OC (stereo not drawn) | 61.3 | 20.2 | 3.3 | 74.0* | 6.7 | -21.0
O=C(CC1c2cc(F)ccc2C=C(c2ccsc2)N1c1ccc(C#CCCO)cc1)c1ccco1 (stereo not drawn) | nt | 0.5 | -2.2 | nt | 5.4 | nt
Oc1ccccc1Nc1nc(NCc2ccccc2)c2ccccc2n1 | 89.2* | -23.5 | 41.3 | 2.9 | 34.5 | 4.2
O=C(OCC(=O)N1CCNC1=O)c1ccccc1Cl | -36.6 | -18.8 | -14.3 | nt | -11.6 | -11.9
O=C(NCc1ccccc1)c1cc(C2COCCN2C(=O)C/C=C/c2ccccc2)on1 (stereo not drawn) | -11.1 | 9.0 | -17.0 | nt | 14.5 | nt
O=C(Nc1ccc(F)cc1)Nc1nnc(COc2ccccc2F)s1 | 6.3 | -1.9 | 56.6* | -6.4 | 21.2 | 1.1
COc1cccc(-c2cnc(C(O)c3ccccc3)[nH]2)c1 (stereo not drawn) | -43.9 | -69.7 | 56.7* | nt | 63.3* | nt
O=C(c1cc(-c2cccs2)on1)N1CCN(C(c2ccccc2)c2ccccc2)CC1 | 43.5 | 28.4 | -1.0 | 67.8* | 25.3 | 6.2
O=C(NCCCN1CCOCC1)c1ccc(/C=C2\Oc3ccccc3N(Cc3ccccc3F)C2=O)cc1 | -18.0 | 1.7 | 49.4 | -20.4 | -2.0 | -0.4
COCCN1C(=O)COc2ccccc2C1C(=O)NC(C)(C)C (stereo not drawn) | nt | 3.4 | -5.5 | nt | 12.8 | nt
